Screening results as filed in PubChem.
Most compounds without a hit are left out; they make up all but 0.38% or so of the library.
Rab2 wt GTP – changes GTP binding to wildtype dog Rab2A, up or down; GST-Rab2 wt beads, Bodipy-GTP binding, flow cytometry; GTP binding activity, % at 10 µM; 190,000 tested, 0.19% active; AID 760;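 active = GTP binding activity at least 20 points away from 100%, either lowered or raised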
Rab7 wt modul – modulators of GTP binding to dog Rab7 wildtype GTPase | AID 758 | GST-Rab7 beads, fluorescent GTP binding, flow cytometry; actives lie on both sides; untreated = 100%, excess cold GTP = 0% | 190,000 tested, 0.055% active | GTP binding activity (percent of control), % at 10 µM;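 active = fluorescent GTP binding to Rab7 beads changed by at least 20 points from the 100% baseline, either direction, mostly lower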;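 note: median green fluorescence of bound Bodipy-FL-GTP per Rab7 bead population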
HRas wt GTP bind – changes GTP binding to wildtype human HRas | GTP binding activity, % at 10 µM | 190,000 tested, 0.14% active | P01112 | GST-Ras wt beads, Bodipy-FL-GTP binding, flow cytometry; actives lie on both sides | AID 759;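 active = GTP binding activity at least 20% away from the 100% baseline, either lowered as inhibitor or raised as activator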
Target sequence (P01112 whole entry, looked up): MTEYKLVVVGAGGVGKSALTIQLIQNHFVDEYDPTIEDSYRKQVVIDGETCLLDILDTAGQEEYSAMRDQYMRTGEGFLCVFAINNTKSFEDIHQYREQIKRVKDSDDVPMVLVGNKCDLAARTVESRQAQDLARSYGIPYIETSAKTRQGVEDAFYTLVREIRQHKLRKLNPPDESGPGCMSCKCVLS
Rac1 act GTP bind – human Rac1 activated mutant GTP binding change. GST-Rac1 activated beads, fluorescent GTP binding, flow cytometry; actives lie on both sides; 100% means binding = to untreated wells. percent activity (GTP binding), % at 10 µM. 190,000 tested, 0.11% active. AID 764;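 active = GTP binding at least 20 percentage points away from the 100% baseline, in either direction, so actives lie on both sides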
Cdc42 wt GTP – modulators (inhibitors or activators) of GTP binding to human Cdc42 wildtype. P60953. GST-Cdc42 beads, Bodipy-GTP binding, flow cytometry; actives lie on both sides. percent activity (GTP binding), % at 10 µM. 190,000 tested, 0.2% active;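 active = percent activity GTP binding at least 20 points away from the 100% baseline, either down as inhibitor or up as activator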;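 note: median bead fluorescence of bound Bodipy-FL-GTP at 100 nM; below 100% means less GTP binding so inhibitor and above means activator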
Target sequence (P60953 whole entry, looked up): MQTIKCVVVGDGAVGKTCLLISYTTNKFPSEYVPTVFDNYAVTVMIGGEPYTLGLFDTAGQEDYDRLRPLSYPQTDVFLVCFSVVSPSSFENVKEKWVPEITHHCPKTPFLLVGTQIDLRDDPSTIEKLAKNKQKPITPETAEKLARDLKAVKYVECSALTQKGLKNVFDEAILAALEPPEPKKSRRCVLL
Rac1 wt GTP bind – modulators of human Rac1 wildtype GTP binding. GST-Rac1 beads, fluorescent GTP binding, flow cytometry; actives lie on both sides; 0 = cold GTP competed, 100 = untreated. GTP binding activity (% of control), % at 10 µM. 190,000 tested, 0.27% active;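 active = GTP binding activity at least 20 points away from the 100% control level, either lower or higher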
Of the large screens only hits and unclear results are named; the others gave an inactive call; [ ] = another dose, or the depositor's remark.

COc1cccc(-c2nnc3sc(-c4ccco4)nn23)c1	none
Cc1ccc(N2C(=O)c3ccccc3C2Nc2cccnc2)nc1 (stereo unspecified)	Rac1 wt GTP bind 121[activator]
CCC(C)(NC(=O)c1ccc2c(c1)OCO2)C(=O)NC1CCCCC1 (stereo unspecified)	none
COc1cc(/C=N/Nc2ccc(S(N)(=O)=O)cc2)cc(OC)c1OC	Rac1 wt GTP bind 79
Cc1ccc(NC(=O)C(C)N2C(=O)c3ccccc3C2=O)cc1S(=O)(=O)N1CCOCC1 (stereo unspecified)	none
O=C(COC(=O)C12CC3CC(CC(C3)C1)C2)Nc1nc2c(F)c(F)c(F)cc2s1	Cdc42 wt GTP 74
COC(=O)C(C)Oc1ccc(Oc2nc(Cl)ccc2Cl)cc1 (stereo unspecified)	none
COc1ccc(CCNC(=O)[C@@H](NC(=O)c2ccccc2F)C(C)C)cc1OC	none
COc1cccc2sc(Nc3nc(-c4ccccn4)cs3)nc12	Rac1 wt GTP bind 79
Cc1cc(N=NC(=O)c2ccccc2O)c2ccccc2c1O	Rab2 wt GTP 78.0, Cdc42 wt GTP 76.0, Rac1 wt GTP bind 74.0
Clc1ccc(Cn2ncc3c(N4CCOCC4)ncnc32)cc1	Rab2 wt GTP 59.0
O=C(O)CC/C(=C\c1cccc(NC(=O)c2ccccc2Cl)c1)c1nc2ccccc2s1	none
Cn1c(=O)c2c(nc(N/N=C/c3ccco3)n2C)n(C)c1=O	Rac1 wt GTP bind 74
COc1ccc(-c2cc(C(F)(F)F)n3nc(C(=O)O)cc3n2)cc1OC	Rac1 wt GTP bind 77
O=[N+]([O-])c1cc(Cc2ccccc2)cc(C=Nc2ccc(N3CCOCC3)cc2)c1O	Rab2 wt GTP 64, Rab7 wt modul 71, HRas wt GTP bind 77, Rac1 act GTP bind 62, Cdc42 wt GTP 78, Rac1 wt GTP bind 75
Cc1ccc(CNC(=O)/C=C/c2ccc(S(=O)(=O)N3CCOCC3)cc2)cc1	none
CN1CCN(CCC(=O)N2c3ccccc3Sc3ccc(Cl)cc32)CC1	none
CCOC(=O)C1=C(C)NC(=O)CC1c1cc(OC)c(OC)cc1Br (stereo unspecified)	none
O=C(Nc1c(F)cccc1F)c1cnc(N2CCN(c3ccccn3)CC2)c2ccccc12	Rac1 wt GTP bind 131.0[activator]
CCOc1ccc(N(C)S(=O)(=O)c2ccc(C)c(C(=O)OCC(=O)c3c[nH]c4ccccc34)c2)cc1	none
COc1cc(NC(=O)c2cccs2)c(OC)cc1NC(=O)CCC(=O)Nc1ccc2ncccc2c1	Rab2 wt GTP 71, HRas wt GTP bind 72, Cdc42 wt GTP 71, Rac1 wt GTP bind 74
O=C(Cc1ccc(Nc2nc(=S)[nH]c3ccccc23)cc1)NC1CCCCC1	Rab2 wt GTP 66, HRas wt GTP bind 68, Rac1 act GTP bind 76, Cdc42 wt GTP 65, Rac1 wt GTP bind 57
O=C1C(=O)c2ccc(-c3ccccc3)cc2-c2ccccc21	none
Clc1ccc(Cn2ncc3c(N4CCCC4)ncnc32)cc1	none
Nc1c(S(=O)(=O)c2cccc(Cl)c2)c2nc3ccccc3nc2n1/N=C/c1ccc(O)c(O)c1	Rab2 wt GTP 76.0, Rab7 wt modul inconclusive, HRas wt GTP bind 63.0, Cdc42 wt GTP 63.0, Rac1 wt GTP bind 79.0
O=S(=O)(Nc1ncccn1)c1ccc(-n2cnnn2)cc1	none
OC(COc1ccc2ccccc2c1)Cn1ccnc1 (stereo unspecified)	none
CNc1ncc(C(=O)c2ccccc2)s1	none
NC(=S)N=Nc1c(O)[nH]c2c(Br)cc(Br)cc12	Rab2 wt GTP 74, HRas wt GTP bind 75, Cdc42 wt GTP 75, Rac1 wt GTP bind 71
Cc1nc2cccc(C)n2c(=O)c1Cl	Rac1 wt GTP bind 120[activator]
O=C(CN1C(=O)S/C(=C/c2ccncc2)C1=O)N1CCOCC1	none
O=C1CC(c2ccc(F)cc2)Sc2ccccc2N1 (stereo unspecified)	Rac1 wt GTP bind 129[activator]
O=C(CSc1ccsc1[N+](=O)[O-])N1CCN(c2ccccn2)CC1	none
CCn1ncc(CN2CCN(Cc3cccc(OC)c3)C(CCO)C2)c1C (stereo unspecified)	none
Cc1cc(C)cc(-n2ccnc2SCC(=O)O)c1	none
Cc1ccc(C)c(S(=O)(=O)Nc2ccccc2C(=O)Nc2ccc(S(=O)(=O)Nc3ncccn3)cc2)c1	none
CC(=O)NNc1nc(-c2ccccc2)c2cc(Br)ccc2n1	none
COCCNc1nc2c(c(=O)n(Cc3ccc(OC)cc3)c(=O)n2C)n1C	none
COc1cccc(NC(=O)CSc2nc3c([nH]c4ccccc43)c(=O)n2C)c1	Rac1 wt GTP bind 123[activator]
O=C(N/N=C/c1ccc([N+](=O)[O-])o1)c1cn(-c2ccccc2)nc1-c1ccccc1	none
COc1cc(/C=C(\C#N)c2nc3ccc(C)cc3[nH]2)cc([N+](=O)[O-])c1O	Rab2 wt GTP 77, Cdc42 wt GTP 78, Rac1 wt GTP bind 70
O=C(Nc1cccc(S(=O)(=O)N2CCCC2)c1)c1cc(-c2ccccn2)nc2ccccc12	none
CCOc1ccc(-n2c(C)nc3cc(C(=O)NCc4ccc5c(c4)OCO5)ccc32)cc1	Rab2 wt GTP 71.0, Rac1 act GTP bind 79.0, Cdc42 wt GTP 77.0, Rac1 wt GTP bind 77.0
CCOC(=O)c1cc([N+](=O)[O-])c([N+](=O)[O-])cc1NC(C)=O	Cdc42 wt GTP 78
N#CC(C#N)=C(Nc1ccc(F)cc1)SCc1cccc(Br)c1	Cdc42 wt GTP 127.0[activator], Rac1 wt GTP bind 134.0[activator]
Cc1ccn2c(NCc3ccc4c(c3)OCO4)c(-c3ccc(O)cc3)nc2c1	Cdc42 wt GTP 145[activator], Rac1 wt GTP bind 135[activator]
CC1CN(C(=O)c2cccc(S(=O)(=O)Nc3cc(Cl)ccc3Cl)c2)CC(C)O1 (stereo unspecified)	Rab2 wt GTP 78, Cdc42 wt GTP 79, Rac1 wt GTP bind 72
CC(=O)Nc1ccc(N2C(=O)c3ccc(C(=O)Nc4nnc(SCc5ccc(F)cc5)s4)cc3C2=O)cc1	HRas wt GTP bind 73
CN1CCS/C1=C/C=C1/SC(=S)N(Cc2ccccc2)C1=O	none
Cc1cc(=O)[nH]c2ccccc12	none
COc1cccc(Nc2ncc(C(=O)O)c3ccccc23)c1	none
CCOc1cc(C2c3c(-c4ccccc4)n[nH]c3C(=O)N2c2ccc(C(=O)O)cc2)ccc1O (stereo unspecified)	Rab2 wt GTP 79.0, Rac1 act GTP bind 74.0, Cdc42 wt GTP 79.0, Rac1 wt GTP bind 59.0
O=C(Nc1ccon1)c1ccc(S(=O)(=O)N2CCOCC2)cc1	none
OC(CNCCc1ccc(Cl)cc1)COc1ccc2ccccc2c1 (stereo unspecified)	Rab2 wt GTP 78.0, Rac1 act GTP bind 77.0, Cdc42 wt GTP 77.0
C/C(=C1/SC(=S)N(CCC(=O)O)C1=O)c1ccc(O)cc1	Rac1 act GTP bind 77
Cc1sc2nc3c4ccccc4c(NCc4ccco4)nn3c(=O)c2c1C	Rab2 wt GTP 74, HRas wt GTP bind 76, Cdc42 wt GTP 75
COc1ccc(C(=O)N/C(=C\c2cccc([N+](=O)[O-])c2)C(=O)Nc2cccc(C(=O)O)c2)cc1	Rab2 wt GTP 60.0, HRas wt GTP bind 69.0, Cdc42 wt GTP 62.0, Rac1 wt GTP bind 64.0
NC(=O)c1c(NC(=O)c2cnccn2)sc2c1CCCC2	Rac1 wt GTP bind 70
Cc1ccc(C)c(N(CC(N)=O)S(C)(=O)=O)c1	Rab2 wt GTP 72.0, Rab7 wt modul 78.0, HRas wt GTP bind 74.0, Rac1 act GTP bind 71.0, Cdc42 wt GTP 75.0, Rac1 wt GTP bind 67.0
CCN(CC(=O)Nc1c(F)cccc1F)C(=O)CCc1ccc(OC)cc1	none
